Screen size: about 53,000 sequences; about 3,700 (7%) were called active.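 Rule for the calls: active = gene knockdowns whose robust z-score for IL-1 alpha signal is at least 2 or at most -2, so actives lie on both sides; inactive = the rest.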 The entries come from a sample that favours actives as a whole.

A short description of this test: Components of the Cytosolic LPS Sensing Pathway: Gene Identification via Genome-wide siRNA Screen.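 Note: robust z of the log signal after scaling to non-targeting control siRNA wells of the plate.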 The following applies: RAW264.7 macrophages, IL-1a HTRF, actives lie on both sides, screened at 100 nM (by protocol), cells primed 5 h with Pam3CSK4 first. In short, it runs like this:
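Using IL-1a HTRF as read-out, the screen measured release from RAW264.7 cells after 48h siRNA knockdown (100 nM), 5 h Pam3CSK4 priming and 24 h cytosolic LipidA. Values were expressed relative to negative-control wells as robust z-scores.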
As to CGUUAGCAUCAGGUCAAGUTT against Zfp251, the z-score is -0.323 (inactive).

On to GGCCAGAGUAUCGAUGUUCTT against Slc25a14, for which the z-score was -0.566 (inactive).

Consider CGUGGCUAAACAAAGAGCUTT against Sass6, for which the z-score is -0.841 (inactive).

Turning to GGGCCUAUGUGCUUUAUAUTT against Usp8, the z-score was -0.0584 (inactive).

Take GGAAAACCAGCUAAUUAUCTT against Ptger3: the z-score was -0.23 (inactive).

As for GGAGAAGAACAGAACAUGATT against Igf2, the z-score was 2.36 (active).

Consider GGGCUAAAGCCUUCAACACTT against Olfr923, for which the z-score was 0.315 (inactive).

On to CCAUGGCCUAGAGCUGGAUTT against Unc5cl, for which the z-score was 0.315 (inactive).

On to GCAUAAAUUUCAAGAGCGCTT against Gigyf1, for which the z-score was -0.243 (inactive).

Regarding CCAUUUUAACCAAUGGUGUTT against Olfr572, the z-score was -1.06 (inactive).

As to CCACCCUGAUUUAAGAAGGTT against Ndufs3, the z-score was 2.53 (active).

As for GGAGACUAUCCUCAUUAUUTT against Smarca4, the z-score is 0.36 (inactive).

Consider GGUAAUAGGAGAUACUGUGTT against Gzme, for which the z-score is 0.624 (inactive).

For GGAACAACAUUGUUCUAAATT against Fstl5, the z-score is 0.759 (inactive).

Consider GGGUCCUCUUUAAAAGGCUTT against Smc6, for which the z-score is -1.1 (inactive).

As to GGUGCUCAAUAAAUGUAAATT against Cd151, the z-score is -1.26 (inactive).

As to GGAGAUCCGAGUGAGGAAUTT against Eif3b, the z-score was 2.91 (active).

Turning to CGGUUCCACUUCAAAUGACTT against Hsd17b2, the z-score is 0.72 (inactive).

For the sequence GGCAACAGUACCAAAGACATT against Rps24, the z-score was 0.483 (inactive).

With CCUUUCCAAACACCUAUAATT against Sox6, the z-score is -1.2 (inactive).

Take CCAGCAUCUACUGUCUGACTT against Sstr1: the z-score was 4.2 (active).

For GGCCGUUAUGUUUUACAAGTT against Dnajc19, the z-score was 0.00748 (inactive).

As for GGCAGCUGCUGACUUGAUGTT against Gng2, the z-score is 0.133 (inactive).

As to GGUGCUUGAUUUUGUGCAGTT against Psmd13, the z-score was -0.00516 (inactive).

Consider GGAGGAGAAGAAACACCUGTT against Klc1, for which the z-score was -1.73 (inactive).

Take GCUUCAAGUCAACUUAGUCTT against Hal: the z-score is 1.24 (inactive).

In the case of GGUUGUACUUGUUUUUCCUTT against Dtwd1, the z-score was 1.35 (inactive).

On to CGACAAAAGCCACCUUUCGTT against Tm4sf4, for which the z-score was -2.62 (active).

GCUUCUAAUUGGAGAUUGCTT against Bex3: the z-score is -1.39 (inactive).

For GCUUAGAUCACCUAAUGACTT against Parp3, the z-score was 1.18 (inactive).

Regarding GGAAGAUACUAAUAGAGUATT against Enpep, the z-score is -0.00304 (inactive).

For the sequence GGAUGAGGACACCAUUGAUTT against Sumo3, the z-score is 0.723 (inactive).

For GCGGAACAUCUUAGCUUAATT against Perm1, the z-score was -0.111 (inactive).

For GCUACCUCUUGCAUGGGAGTT against Bivm, the z-score is -0.0737 (inactive).

As for CGAGACAGUUUCCAUAGCGTT against Spen, the z-score is -0.271 (inactive).

On to GGUGACAUUUGAAAAUGUCTT against Slc25a12, for which the z-score is 0.411 (inactive).

Take GGCAUCGUCACCAAACUGUTT against Fgf11: the z-score is -2.51 (active).

For AGGGCACAAAAGGUGACAATT against Rph3al, the z-score was -0.887 (inactive).

With GGAGCAGUGCAUUGAGACCTT against Adcy6, the z-score is 2.34 (active).

GGGAUUGGAAGAGAAAUGGTT against Hsd11b1: the z-score was 0.362 (inactive).

With GGAAUAUCAGCCAUAAGUUTT against Cplx4, the z-score was 1.78 (inactive).

As for GGAUUUGACCGGCUAAUACTT against Snrnp40, the z-score was -0.776 (inactive).

Turning to GGAAAGUUUUGGCGACUACTT against Fbxw19, the z-score was 0.25 (inactive).

Regarding CCCAAAACUCUAGCUACUATT against Olfr824, the z-score is -3.03 (active).

As for GGACUUCCAGAUCCAACCUTT against Robo4, the z-score is -0.867 (inactive).

As to GCGGAACCUAUAUAGGAAUTT against Zfp74, the z-score is -0.292 (inactive).

As for GGCCAUUCUGGAAACUCCATT against Foxp4, the z-score was -0.0644 (inactive).

For GGAAAAAUUUAGACAGCACTT against Csrp2, the z-score is 0.132 (inactive).

As for GGACUAUUCUGAGAAUCCCTT against Olfr821, the z-score is -1.69 (inactive).

As to CCUUCAUGAGUCCUCUUCATT against Gaa, the z-score is -2.08 (active).

GGCUAUGAUGAUUAUAAUGTT against Hnrnph1: the z-score was 0.724 (inactive).

Regarding GGACUGGAAAAUAUCAAACTT against Spata5, the z-score is 2.04 (active).

For GGAUAUCCGUGAGAUUUCATT against Timm9, the z-score is 3.7 (active).

Turning to GGCCUUUGCAUGCAAUAGUTT against Zfp119b, the z-score is 0.0596 (inactive).

On to GCCAAAUUGUCCCGGGCAUTT against Usp39, for which the z-score was 0.457 (inactive).

As for GGAAAAAUGACUGAUCUCUTT against Unc5c, the z-score was -0.0354 (inactive).

In the case of GGUCAAACUUCAAUAGACATT against Zkscan6, the z-score is 2.01 (active).

On to GCUUUGGAUAGUAGACAGCTT against BC055324, for which the z-score was 0.199 (inactive).

Consider GCUGACUCCGUGUUUUUAATT against Arhgef18, for which the z-score is -0.539 (inactive).

With GGAGCUAGCUAGAACAAGUTT against Slmap, the z-score was 1.58 (inactive).

In the case of GCGGGCCAUGACAAUUACUTT against Slc45a1, the z-score was 0.566 (inactive).

As to GGUGGUGAGCAUCUACUAUTT against Alox5, the z-score is 0.565 (inactive).

With GGAGGCCUUGUACUUACACTT against Rspo1, the z-score is 1.26 (inactive).

Take GGUCAUUGAUCUCAGCAACTT against Optc: the z-score is -0.427 (inactive).

Take GCACCUAGUUAAUGCUGCCTT against C2cd2: the z-score is -2.15 (active).

On to GGCACAGAAGAAUGAGAGATT against Schip1, for which the z-score is 0.217 (inactive).

Consider GGAGUUCAUUGUUUGGUUGTT against Nat2, for which the z-score was 0.593 (inactive).

In the case of CCGAAGUGCAACAAGCCAATT against Abl2, the z-score was 1.17 (inactive).

“GAAAUAGAGAUGCCUCUCUTT against Olfr1161”: the z-score is 2.52 (active).

On to CCUUUGUAGGAACAAUUUATT against Phlda1, for which the z-score was 0.409 (inactive).

With “GGAGCAACACUUGCGUACUTT against Ccnq”, the z-score was 1.32 (inactive).

Consider GGCUCAGAUUUUGUGAUUCTT against Olfr894, for which the z-score was -1.44 (inactive).

Turning to CGAUUACUACAUAAUUGCCTT against Efnb3, the z-score was 1.63 (inactive).

For GCUGCAUAGAAUGACACGATT against Pip5kl1, the z-score was 0.851 (inactive).

With GGCUAUCAUGAACUUGGAUTT against Gpd2, the z-score is -0.57 (inactive).

Regarding GGAACCUACUGCUACAUCATT against Sftpc, the z-score was 2.24 (active).

For the sequence CCAGGUGUACCUUACGUUGTT against Eif4ebp2, the z-score is 1.05 (inactive).

Consider GGGAAUUUUGAAAAGGCUGTT against Nphp3, for which the z-score was 2.12 (active).

For GGUUCCUCAAGAUCAUCAUTT against P2ry13, the z-score was 0.051 (inactive).

As to GGACUACUUCCCAAGAAUUTT against Gle1, the z-score is 0.365 (inactive).

Regarding GGUGUCCUUUCAAGUUGAUTT against Spg11, the z-score is 2.15 (active).

In the case of GCUUUGAGAACCUUGGUAATT against Rab9b, the z-score is -0.652 (inactive).

Consider GGAGGACUAGGAGUGAUUGTT against Fggy, for which the z-score is -0.363 (inactive).

Turning to CGAGCUUCGGAGGAAGUGATT against Zc3hav1l, the z-score was -0.743 (inactive).

GCCAGUGGUAUCUGGAAGUTT against Brca2: the z-score is 0.0865 (inactive).

With CGUGCCUGCUCAAUUAAUUTT against 1700067P10Rik, the z-score was 2.46 (active).

With GGCUUCCUACCUAAGGCUUTT against Bora, the z-score was -0.924 (inactive).

With CCUUAAGCAGAGUUCAAAGTT against Timm22, the z-score is 0.197 (inactive).

Turning to GGACUAGCGGACAUGGAUCTT against Ndc80, the z-score is 1.02 (inactive).

For the sequence GGUCAUCCCAUCUUACAAATT against 4933431E20Rik, the z-score was 0.649 (inactive).

Turning to CCUUCUUCUUACUGAUAAUTT against Olfr1276, the z-score is -0.471 (inactive).

On to GGUAGUGGACAGUUUUGACTT against Mrpl55, for which the z-score was 0.675 (inactive).

For the sequence “GGUAUUUAGAAACAUCAGUTT against Wls”, the z-score was -2.16 (active).

Turning to GACCACAAUAUUGAGGAUCTT against Zfp119b, the z-score was -0.329 (inactive).

As to GGGCCACUGCCAAAUACUATT against 2510009E07Rik, the z-score is 3.33 (active).

Regarding CGACAGAGUGAAAAUUAAGTT against Setd3, the z-score is -0.937 (inactive).

For the sequence GGUCUGUAUCCCACUUUUCTT against Dalrd3, the z-score is -2.15 (active).

As to GGGUGUCUUACACCUUACATT against Sertad2, the z-score was -1.48 (inactive).

GGAAGAUCCAUUUAAUGUATT against Eps15: the z-score was 1.14 (inactive).

As to “CGUCUCCAUAGAUCUAGAUTT against Creb3”, the z-score was -0.748 (inactive).

As to GUCAUCACAAGUCAAGAAGTT against Prol1, the z-score is -1.25 (inactive).

For GUACACUCAGGCUGAGGGUTT against Acyp1, the z-score was 0.0397 (inactive).

For the sequence GGGCUCACAUUGUACACACTT against Nckap5, the z-score was 0.525 (inactive).

As for GGUCAUGGAUGUGCACGAUTT against Krt14, the z-score was -2.21 (active).

On to CGCCAUAGUUGGUUUUGUUTT against Scamp4, for which the z-score is 1.2 (inactive).

As for GGCAAAGAAUGCACUUUCUTT against Elapor2, the z-score is -0.536 (inactive).

Take GGUUGAAAAUGUUGUCAGGTT against Atpsckmt: the z-score was -0.733 (inactive).

The record behind these values is PubChem BioAssay AID1508600 (Functional Genomics Laboratory (NCATS/FGL), 2020).
